Reference: PubChem BioAssay (NCATS)
“And” between values parts separate entries of the source, which are not always exact repeats. Equal entries are not always repeated. Records with an inconclusive call do not appear. More than one record can exist for a structure, and the calls need not agree. The source made the active and inactive calls. The call rests on the fitted dose curve; in most records, active means well fitted curve in the direction sought with a large enough effect; inconclusive means small, poorly fitted or top-dose-only effect, or another doubt; inactive means no such curve, though single readings can be large; an effect the other way counts as inactive or inconclusive. Starred links: 1 amine or outer side, 2 acyl side, 3 side chain; linkers in the order of their positions; H or OH if unused. Positions of bridges follow the written chain, without caps; N, C: chain ends. Non-standard residues stand in square brackets, D forms with d. Residues, ends and D or L forms follow the SMILES beside them. Chains are numbered I, II in the order given. Actinocin(9to1) = Cc1c2oc3c(C)ccc(C(=O)[*:1])c3nc-2c(C(=O)[*:2])c(N)c1=O; NMeV = CN[CH](C(=O)O)C(C)C; Sar = CNCC(=O)O

test: P-glycoprotein substrates identified in KB-3-1 adenocarcinoma cell line, qHTS therapeutic library screen (AID 1346986); details: KB-3-1 parental cells viability, CellTiter-Glo, 72 h; series mostly up to 44.5 µM; activity change, negative = cytotoxicity: at the top concentration; further: nearly all actives have a fitted effect of over 60% in size;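 further: potency is for cytotoxicity meaning loss of cell viability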
Outline: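 KB-3-1 parental cells and P-gp-overexpressing KB-8-5-11 (colchicine omitted during assay) plated at 500 cells/well, dosed in dose-response, incubated 72 h at 37 degree C. CellTiter-Glo luminescence read; KB-8-5-11 also tested with tariquidar.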
Potency means the concentration at half of the fitted maximal effect.

Compound | outcome | Potency
CCCCCCCCCCCCCCCC(=O)OC[C@@H](NC(=O)C(Cl)Cl)[C@H](O)c1ccc([N+](=O)[O-])cc1 | inactive | –
CCCNS(=O)(=O)Nc1ncnc(OCCOc2ncc(Br)cn2)c1-c1ccc(Br)cc1 | inactive | –
Cn1cc(C=CC(=O)c2cccc(F)c2)cc1C=CC(=O)NO | inactive | –
CCN1CCN(C(=O)N[C@H](C(=O)N[C@@H]2C(=O)N3C(C(=O)O)=C(CSc4nnnn4C)CS[C@@H]23)c2ccc(O)cc2)C(=O)C1=O | inactive [at 9.29 µM] | –
CC(=O)O[C@H]1C[C@@H]2CC[C@H]3[C@H]4C[C@H]([N+]5(C)CCCCC5)[C@@H](OC(C)=O)[C@@]4(C)CC[C@@H]3[C@@]2(C)C[C@H]1[N+]1(C)CCCCC1 | inactive | –
O=C1c2c(O)cccc2[C@@H]([C@@H]2O[C@H](CO)[C@@H](O)[C@H](O)[C@H]2O)c2cc(CO)cc(O)c21 | inactive | –
O=C(O)CCCCC(CCSCc1ccccc1)SCc1ccccc1 (centres undefined) | inactive | –
Nc1ccc(C(=O)Nc2cccc(-c3nc(N4CCOCC4)c4oc5ncccc5c4n3)c2)cn1 | – | inactive and 13 µM (active)
Cc1noc(-c2ccc(CSCCC(=O)O)cc2)c1NC(=O)OC(C)c1ccccc1Cl (centres undefined) | inactive | –

test: P-glycoprotein substrates identified in KB-8-5-11 adenocarcinoma cell line, qHTS therapeutic library screen (AID 1346987); details: KB-8-5-11 (P-gp overexpressing) viability, CellTiter-Glo, 72 h; series mostly up to 44.5 µM; activity change, negative = cytotoxicity: at the top concentration; further: nearly all actives have a fitted effect of over 65% in size; on activity change, negative = cytotoxicity: on the % scale 0 is the no-effect control and ±100 the full control effect
Outline: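 P-gp-mediated resistance screen: KB-8-5-11 cells treated 72 h with compounds in dose-response. CellTiter-Glo viability.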

Compound | activity change, negative = cytotoxicity | outcome | Potency
CCCCCCCCCCCCCCCC(=O)OC[C@@H](NC(=O)C(Cl)Cl)[C@H](O)c1ccc([N+](=O)[O-])cc1 | 5.17% (inactive) | – | –
Cn1cc(C[C@@H](N)C(=O)O)c2ccccc21 | – | inactive [at 17.3 µM] | –
Cc1cc(-c2nnc3n2CCCCC3)c(C)n1-c1ccccc1 | -6.56% (inactive) | – | –
N[C@H]1CN(c2c(F)cc3c(=O)c(C(=O)O)cn(C4C[C@@H]4F)c3c2Cl)CC12CC2 (some centres undefined) | -6.84% (inactive) | – | –
C=CC1=C(C(=O)O)N2C(=O)[C@@H](NC(=O)C(=NO)c3csc(N)n3)[C@H]2SC1 | 2.36% (inactive) | – | –
C[C@@H](Cc1cc2c(c(C(N)=O)c1)N(CCCO)CC2)NCCOc1ccccc1OCC(F)(F)F | -5.75% (inactive) | – | –
C[C@H]1COc2c(N3CCN(C)CC3)c(F)cc3c(=O)c(C(=O)O)cn1c23 | 7.83% (inactive) | – | –
C=CCNC1=C2C[C@@H](C)C[C@H](OC)[C@@H](O)[C@@H](C)C=C(C)[C@H](OC(N)=O)[C@@H](OC)C=CC=C(C)C(=O)NC(=CC1=O)C2=O | – | – | 3.72 µM (active)
CCNC(=O)c1cc2c(-c3cc(OCCN4CCCC4)c(Cl)cc3Cl)nc(N)nc2s1 | – | – | 5.26 µM (active)
COC(=O)[C@H](CCCN=C(N)N)NS(=O)(=O)c1ccc(C)cc1 | – | inactive | –
CCCNS(=O)(=O)Nc1ncnc(OCCOc2ncc(Br)cn2)c1-c1ccc(Br)cc1 | -19.6% (inactive) | – | –
C[C@@H]1CC[C@@]2(OC1)OC1CC3C4CC=C5CC(O)CCC5(C)C4CCC3(C)C1[C@@H]2C (some centres undefined) | -2.45% (inactive) | – | –
CCN1CCN(C(=O)N[C@H](C(=O)N[C@@H]2C(=O)N3C(C(=O)O)=C(CSc4nnnn4C)CS[C@@H]23)c2ccc(O)cc2)C(=O)C1=O | – | inactive [at 9.29 µM] | –
Cn1c(Nc2ccc(C(F)(F)F)cc2)nc2cc(Oc3ccnc(-c4ncc(C(F)(F)F)[nH]4)c3)ccc21 | – | – | 20.9 µM (active)
CC(=O)O[C@H]1C[C@@H]2CC[C@H]3[C@H]4C[C@H]([N+]5(C)CCCCC5)[C@@H](OC(C)=O)[C@@]4(C)CC[C@@H]3[C@@]2(C)C[C@H]1[N+]1(C)CCCCC1 | 6.79% (inactive) | – | –
O=C1c2c(O)cccc2[C@@H]([C@@H]2O[C@H](CO)[C@@H](O)[C@H](O)[C@H]2O)c2cc(CO)cc(O)c21 | 7.42% (inactive) | – | –
Nc1nc(=O)n([C@H]2C[C@H](O)[C@@H](CO)O2)cc1F | – | – | 4.18 µM (active)
OCCNC1CCCc2c1[nH]c1ccc(-c3ccccc3)cc21 (centres undefined) | – | – | 6.51 µM (active)
C=C1C(=O)O[C@H]2[C@@H]1CCC(C)=CCC[C@@]1(C)O[C@@H]21 | – | – | 23.5 µM (active)
CCCNC(=O)[C@H]1O[C@H]1C(=O)N[C@H](C(=O)N1CCC[C@@H]1C(=O)OC)C(C)CC (some centres undefined) | -11.8% (inactive) | – | –
CC(C)(O)Cn1c(NC(=O)c2ccc(-c3cn[nH]c3)s2)nc2cc(CN3CCOCC3)ccc21 | – | – | 3.72 µM (active)
CC[C@H](CC[C@@H](C)[C@H]1CC[C@H]2[C@@H]3CC=C4C[C@@H](O)CC[C@]4(C)[C@@H]3CC[C@]12C)C(C)C | -1.59% (inactive) | – | –
CC(=O)OCC(=O)[C@@]12N=C(C)O[C@H]1C[C@H]1[C@@H]3CCC4=CC(=O)C=C[C@]4(C)[C@@H]3[C@@H](O)C[C@@]12C | – | inactive | –
COC(=O)[C@@H]1[C@H]2C[C@@H]3c4[nH]c5ccccc5c4CCN3C[C@@H]2CC[C@@H]1O | – | inactive | –
Cc1c2oc3c(C)ccc(C(=O)NC4C(=O)NC(C(C)C)C(=O)N5CCCC5C(=O)N(C)CC(=O)N(C)C(C(C)C)C(=O)OC4C)c3nc-2c(C(=O)NC2C(=O)NC(C(C)C)C(=O)N3CCCC3C(=O)N(C)CC(=O)N(C)C(C(C)C)C(=O)OC2C)c(N)c1=O (centres undefined) (I: TVP[Sar][NMeV] / II: TVP[Sar][NMeV]; ester I:1-I:C, II:1-II:C; linker I:N-II:N via Actinocin(9to1); configuration not given here) | – | – | 0.187 µM (active)
C[C@H]1C[C@H]2[C@@H]3CCC4=CC(=O)C=C[C@]4(C)[C@@H]3C(=O)C[C@]2(C)[C@@]1(O)C(=O)CO | -6.48% (inactive) | – | –
O=C1NCCc2[nH]c(-c3ccncc3)cc21 | – | – | 7.43 µM (active)
CC[C@H]1OC(=O)[C@H](C)[C@@H](O[C@H]2C[C@@](C)(OC)[C@@H](O)[C@H](C)O2)[C@H](C)[C@@H](O[C@@H]2O[C@H](C)C[C@H](N(C)C)[C@@H]2O)[C@](C)(OC)C[C@@H](C)C(=O)[C@H](C)[C@@H](O)[C@]1(C)O | -1.37% (inactive) | – | –
CC(=O)SCC(Cc1ccccc1)C(=O)NCC(=O)OCc1ccccc1 (centres undefined) | 0.558% (inactive) | – | –
N#Cc1cc(NC(=O)Nc2nnc(-c3ccncc3)s2)ccc1-c1cn[nH]c1 | – | inactive | –
